Experimental data published in the supplement of paper PMC10933113.
Values without a mark were called inactive.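 Rule for the calls: active = curve rank above 3; inactive = curve rank 0.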

Test system: KeratinoSens (HaCaT ARE-luciferase) cells
Test: Nrf2/ARE luciferase activation call in qHTS KeratinoSens assay (1 = active, 0 = inactive)

SMILES	Nrf2/ARE luciferase activation call
Cn1c(=O)c2c(ncn2C)n(C)c1=O.O=C(O)CC(O)(CC(=O)O)C(=O)O	not active ARE inducer (skin sensitizer alert)
CN(C)CC[C@@H](c1ccc(Br)cc1)c1ccccn1.O=C(O)/C=C\C(=O)O	not active ARE inducer (skin sensitizer alert)
Cc1cc(C)[nH]c(=O)n1.O=C(Nc1ccc([N+](=O)[O-])cc1)Nc1ccc([N+](=O)[O-])cc1	not active ARE inducer (skin sensitizer alert)
CCCC[n+]1ccccc1C.O=S(=O)([O-])C(F)(F)F	not active ARE inducer (skin sensitizer alert)
O=C(O)/C=C/C(=O)O.O=C1c2ccccc2C(=O)N1CCc1noc(-c2ccc(CN3CCCCCC3)s2)n1	not active ARE inducer (skin sensitizer alert)
CN1CCC(=C2c3ccccc3Sc3ccccc32)CC1.O=C(O)/C=C\C(=O)O	not active ARE inducer (skin sensitizer alert)
